Results published in PubChem BioAssay AID1159580 (chemical genetic matrix, 2015).
Several values for one entry are separate records, joined by “and”; a condition that tells them apart may be missing. Identical values can stand only once. Hit rate of the full screen: of about 5,500 compounds, about 2,000 (36%) were called active. Roughly 18% stayed inconclusive and do not appear here. Rule as the data show it: active = normalized growth mostly below about 0.91 (no sharp cut-off); inconclusive = no clear call, values can overlap the other calls; inactive = mostly above about 0.92. The list shows a part of the results.

Test: chemical genetic growth profiling, strain panel (AID 1159580);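 also: tested at 20 µM; growth read once vehicle control cultures reached saturation at 30 °C; 1 = growth at the plate median or of vehicle wells; lower values mean less growth of the strain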
Conditions: S. cerevisiae deletion strains, growth OD

Measured: normalized growth

COc1c2occc2c(OC)c2c(=O)cc(C)oc12
active: locus YDR392W, strain spt3, active compounds read low 0.734 | locus YNL071W, strain lat1, active compounds read low 0.912
inactive: locus YAL021C, strain ccr4, active compounds read low 0.992 | locus YAL026C, strain drs2, active compounds read low 0.985 | locus YAL030W, strain snc1, active compounds read low 0.992 | locus YBL061C, strain skt5, active compounds read low 0.992 | locus YBR009C, strain hhf1, active compounds read low 0.963 | locus YBR021W, strain FUR4, active compounds read low 0.958 | locus YBR023C, strain chs3, active compounds read low 0.97 | locus YBR171W, strain sec66, active compounds read low 0.987 | locus YBR229C, strain ROT2, active compounds read low 1.01 | locus YBR231C, strain swc5, active compounds read low 0.944 | locus YBR279W, strain paf1, active compounds read low 0.978 | locus YCL011C, strain gbp2, active compounds read low 0.967 | locus YCL016C, strain dcc1, active compounds read low 0.986 | locus YCL029C, strain bik1, active compounds read low 0.998 | locus YCL061C, strain MRC1, active compounds read low 0.995 | locus YCL069W, strain vba3, active compounds read low 0.977 | locus YCR088W, strain abp1, active compounds read low 0.991 | locus YDL005C, strain med2, active compounds read low 0.989 | locus YDL035C, strain GPR1, active compounds read low 1.05 | locus YDL040C, strain nat1, active compounds read low 0.992 | locus YDL074C, strain BRE1, active compounds read low 1.06 | locus YDL101C, strain DUN1, active compounds read low 1.02 | locus YDL134C, strain PPH21, active compounds read low 1.05 | locus YDL185W, strain tfp1, active compounds read low 1.01 | locus YDL192W, strain arf1, active compounds read low 1.01 | locus YDR001C, strain nth1, active compounds read low 0.991 | locus YDR069C, strain doa4, active compounds read low 0.985 | locus YDR101C, strain arx1, active compounds read low 0.988 | locus YDR137W, strain rgp1, active compounds read low 1.01 | locus YDR159W, strain sac3, active compounds read low 0.97 | locus YDR162C, strain NBP2, active compounds read low 1.02 | locus YDR195W, strain ref2 1.14 | locus YDR297W, strain sur2, active compounds read low 0.979 | locus YDR318W, strain mcm21, active compounds read low 1.01 | locus YDR334W, strain swr1, active compounds read low 0.994 | locus YDR335W, strain msn5, active compounds read low 0.987 | locus YDR388W, active compounds read low 1 | locus YDR502C, strain sam2, active compounds read low 1.01 | locus YEL003W, strain gim4, active compounds read low 0.938 | locus YEL037C, strain rad23, active compounds read low 0.99 | locus YEL061C, strain CIN8 (second series), active compounds read low 0.981 | locus YER015W, strain faa2, active compounds read low 0.977 | locus YER016W, strain bim1, active compounds read low 0.994 | locus YER110C, active compounds read low 1 | locus YER111C, strain swi4, active compounds read low 1 | locus YER155C, strain BEM2 (second series), active compounds read low 0.881 | locus YER155C, strain BEM2, active compounds read low 1 | locus YER167W, strain BCK2, active compounds read low 1.01 | locus YFR010W, strain ubp6, active compounds read low 0.986 | locus YGL078C, strain dbp3, active compounds read low 1.01 | locus YGL086W, strain mad1, active compounds read low 1 | locus YGL167C, strain pmr1, active compounds read low 0.997 | locus YGL173C, strain kem1, active compounds read low 0.977 | locus YGL227W, strain vid30, active compounds read low 0.99 | locus YGL240W, strain doc1, active compounds read low 0.955 | locus YGL248W, strain PDE1, active compounds read low 1.04 | locus YGL253W, strain hxk2, active compounds read low 0.958 | locus YGR135W, strain pre9, active compounds read low 1 | locus YGR252W, strain gcn5, active compounds read low 0.965 | locus YHR013C, strain ard1, active compounds read low 0.975 | locus YHR027C, strain rpn1, active compounds read low 0.987 | locus YHR030C, strain SLT2, active compounds read low 1.02 and 0.987 | locus YHR079C, strain IRE1 (second series), active compounds read low 1 | locus YHR079C, strain IRE1, active compounds read low 0.996 | locus YHR094C, strain hxt1, active compounds read low 1.01 | locus YHR129C, strain ARP1, active compounds read low 1.01 | locus YHR142W, strain chs7, active compounds read low 0.949 | locus YHR200W, strain rpn10, active compounds read low 1.04 | locus YIL066C, strain RNR3, active compounds read low 1.02 | locus YIL073C, strain SPO22, active compounds read low 1.13 | locus YIL125W, strain kgd1, active compounds read low 1.02 | locus YIR030C, strain dcg1, active compounds read low 1.01 | locus YJL092W, strain hpr5, active compounds read low 0.996 | locus YJL095W, strain BCK1 (second series), active compounds read low 0.993 | locus YJL095W, strain BCK1, active compounds read low 1.03 and 1 | locus YJL115W, strain asf1, active compounds read low 0.996 | locus YJL129C, strain trk1, active compounds read low 1.01 | locus YJL134W, strain LCB3, active compounds read low 1.01 | locus YJL154C, strain vps35, active compounds read low 0.995 | locus YJL164C, strain tpk1, active compounds read low 0.965 | locus YJL166W, strain qcr8, active compounds read low 0.945 | locus YJL168C, strain set2, active compounds read low 1.01 | locus YJL187C, strain SWE1 (second series), active compounds read low 1.02 | locus YJL187C, strain SWE1, active compounds read low 0.99 | locus YJR043C, strain POL32, active compounds read low 1.03 | locus YJR066W, strain TOR1, active compounds read low 0.931 | locus YJR075W, strain HOC1, active compounds read low 1.03 | locus YKL009W, strain mrt4, active compounds read low 0.991 | locus YKL068W, active compounds read low 1.01 | locus YKL085W, strain MDH1 (second series), active compounds read low 1.01 | locus YKL085W, strain MDH1, active compounds read low 1.01 | locus YKL160W, strain elf1, active compounds read low 0.963 | locus YKR001C, strain vps1, active compounds read low 1.02 | locus YKR026C, strain gcn3, active compounds read low 0.995 | locus YKR091W, strain srl3, active compounds read low 0.998 | locus YLL001W, strain dnm1, active compounds read low 0.949 | locus YLL026W, active compounds read low 0.999 | locus YLL041C, strain sdh2, active compounds read low 0.998 | locus YLR027C, strain aat2, active compounds read low 0.99 | locus YLR039C, strain RIC1, active compounds read low 1.18 | locus YLR058C, strain SHM2, active compounds read low 1.01 | locus YLR102C, strain apc9, active compounds read low 1.01 | locus YLR113W, strain HOG1, active compounds read low 1.07 | locus YLR221C, strain rsa3, active compounds read low 0.963 | locus YLR258W, strain gsy2, active compounds read low 0.943 | locus YLR262C, strain YPT6 (second series), active compounds read low 0.985 | locus YLR268W, strain sec22, active compounds read low 0.999 | locus YLR320W, strain mms22, active compounds read low 0.941 | locus YLR342W, strain FKS1, active compounds read low 0.994 | locus YLR357W, strain rsc2, active compounds read low 1.01 | locus YLR370C, strain arc18, active compounds read low 0.996 | locus YLR371W, strain rom2, active compounds read low 1.02 | locus YLR384C, strain iki3, active compounds read low 0.986 | locus YLR418C, strain cdc73, active compounds read low 1.04 | locus YML016C, strain PPZ1, active compounds read low 1.01 | locus YML032C, strain rad52, active compounds read low 1 | locus YML120C, strain ndi1, active compounds read low 0.972 | locus YML124C, strain tub3, active compounds read low 0.999 | locus YMR058W, strain fet3, active compounds read low 0.975 | locus YMR078C, strain ctf18, active compounds read low 1.02 | locus YMR125W, strain sto1, active compounds read low 1.04 | locus YMR129W, active compounds read low 1 | locus YMR205C, strain PFK2, active compounds read low 0.985 | locus YMR223W, strain ubp8, active compounds read low 0.992 | locus YMR231W, strain pep5, active compounds read low 0.999 | locus YMR307W, strain GAS1, active compounds read low 1.17 | locus YNL067W, strain RPL9B, active compounds read low 0.986 | locus YNL128W, strain TEP1, active compounds read low 1.02 | locus YNL153C, strain GIM3, active compounds read low 1 | locus YNL183C, strain NPR1, active compounds read low 0.949 | locus YNL209W, strain ssb2, active compounds read low 0.977 | locus YNL233W, strain BNI4, active compounds read low 1.03 | locus YNL248C, strain rpa49, active compounds read low 0.989 | locus YNL250W, strain rad50, active compounds read low 1.05 | locus YNL271C, strain bni1, active compounds read low 1.01 | locus YNL298W, strain CLA4, active compounds read low 1.02 | locus YNL307C, strain MCK1, active compounds read low 1 | locus YNL322C, strain KRE1 (second series), active compounds read low 0.998 | locus YNR049C, strain mso1, active compounds read low 1 | locus YNR052C, strain pop2, active compounds read low 1.01 | locus YOL012C, strain htz1 1.05 | locus YOL147C, strain pex11, active compounds read low 1.01 | locus YOR001W, strain rrp6, active compounds read low 0.946 | locus YOR061W, strain CKA2, active compounds read low 1.02 | locus YOR069W, strain VPS5, active compounds read low 1 | locus YOR070C, strain gyp1, active compounds read low 0.988 | locus YOR080W, strain dia2, active compounds read low 0.987 | locus YOR083W, strain WHI5, active compounds read low 0.942 | locus YOR106W, strain vam3, active compounds read low 0.966 | locus YOR136W, strain idh2, active compounds read low 1.02 | locus YOR144C, strain elg1, active compounds read low 1.01 | locus YOR184W, strain ser1, active compounds read low 1.02 | locus YOR231W, strain MKK1, active compounds read low 0.997 | locus YOR265W, strain rbl2, active compounds read low 0.989 | locus YOR270C, strain vph1, active compounds read low 0.839 | locus YOR290C, strain snf2, active compounds read low 0.958 | locus YOR316C, strain cot1, active compounds read low 1.03 | locus YPL051W, strain arl3, active compounds read low 0.972 | locus YPL078C, strain atp4, active compounds read low 0.951 | locus YPL106C, strain sse1, active compounds read low 0.961 | locus YPL240C, strain hsp82, active compounds read low 0.989 | locus YPL241C, strain CIN2, active compounds read low 1.01 | locus YPL256C, strain CLN2, active compounds read low 1.03 | locus YPR119W, strain clb2, active compounds read low 1.01 | locus YPR141C, strain kar3, active compounds read low 1.01 | locus YPR163C, strain tif3, active compounds read low 0.992 | locus YPR167C, strain met16, active compounds read low 1.02 | strain wtn01, active compounds read low 0.999
